# The supplement of paper PMC8728848
# Shown is part of a subset that was picked to be rich in the strongest signals.
# B1: PVL (Psathyrella velutina), Q309D1_9AGAR (protein)
# chain: MSVVVISQALPVPTRIPGVADLVGFGNGGVYIIRNSLLIQVVKVINNFGYDAGGWRVEKHVRLLADTTGDNQPDVVGFGENGVWISTNNGNNTFVDPPKMVLANFAYAAGGWRVEKHIRFMADLRKTGRADIVGFGDGGIYISRNNGGGQFAPAQLALNNFGYAQGWRLDRHLRFLADVTGDGLLDVVGFGENQVYIARNSGNGTFQPAQAVVNNFCIGAGGWTISAHPRVVADLTGDRKADILGFGVAGVYTSLNNGNGTFGAVNLVLKDFGVNSGWRVEKHVRCVSSLTNKKVGDIIGFGDAGVYVALNNGNGTFGPVKRVIDNFGYNQGWRVDKHPRFVVDLTGDGCADIVGFGENSVWACMNKGDGTFGPIMKLIDDMTVSKGWTLQKTVRYAANLYL
# Assays:
# Experiment in all cases: glycan array binding signal (z-score within array); higher = stronger binding
# Conditions in all cases: glycan notation: IUPAC condensed, linker removed
# [1] = biological target: GlcNAc(b1-3)Gal(b1-4)Glc
# How it was run: (§1)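 Glycan array binding is given as a within-array Z-score, which can be read as non-binding when negative. The arrays, 3228 of them, came from the Consortium for Functional Glycomics database and were retained only where the protein sequence was available. Z-scores were averaged across arrays of the same protein sequence at different concentrations or buffers and across linkers.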
# [2] = biological target: GlcNAc(b1-3)Gal(b1-4)GlcNAc(b1-2)Man(a1-3)[GlcNAc(b1-3)Gal(b1-4)GlcNAc(b1-2)Man(a1-6)]Man(b1-4)GlcNAc(b1-4)[Fuc(a1-6)]GlcNAc
# How it was run: as §1
# [3] = biological target: GlcNAc(b1-3)Gal(b1-4)GlcNAc(b1-3)Gal(b1-4)GlcNAc
# How it was run: as §1
# [4] = biological target: GlcNAc(b1-3)Gal(b1-4)GlcNAc(b1-3)Gal(b1-4)GlcNAc(b1-2)Man(a1-3)[GlcNAc(b1-3)Gal(b1-4)GlcNAc(b1-3)Gal(b1-4)GlcNAc(b1-2)Man(a1-6)]Man(b1-4)GlcNAc(b1-4)GlcNAc
# How it was run: as §1
# [5] = biological target: GlcNAc(b1-3)Gal(b1-4)GlcNAc(b1-3)Gal(b1-4)GlcNAc(b1-2)Man(a1-3)[GlcNAc(b1-3)Gal(b1-4)GlcNAc(b1-3)Gal(b1-4)GlcNAc(b1-2)Man(a1-6)]Man(b1-4)GlcNAc(b1-4)[Fuc(a1-6)]GlcNAc
# How it was run: as §1
# [6] = biological target: GlcNAc(b1-3)Gal(b1-4)GlcNAc(b1-3)Gal(b1-4)GlcNAc(b1-2)[GlcNAc(b1-3)Gal(b1-4)GlcNAc(b1-3)Gal(b1-4)GlcNAc(b1-6)]Man(a1-6)[GlcNAc(b1-3)Gal(b1-4)GlcNAc(b1-3)Gal(b1-4)GlcNAc(b1-2)Man(a1-3)]Man(b1-4)GlcNAc(b1-4)[Fuc(a1-6)]GlcNAc
# How it was run: as §1
# [7] = biological target: GlcNAc(b1-3)Gal(b1-4)GlcNAc(b1-3)Gal(b1-4)GlcNAc(b1-3)Gal(b1-4)GlcNAc(b1-2)Man(a1-3)[GlcNAc(b1-3)Gal(b1-4)GlcNAc(b1-3)Gal(b1-4)GlcNAc(b1-3)Gal(b1-4)GlcNAc(b1-2)Man(a1-6)]Man(b1-4)GlcNAc(b1-4)GlcNAc
# How it was run: as §1
# [8] = biological target: GlcNAc(b1-3)Gal(b1-4)GlcNAc(b1-3)Gal(b1-4)GlcNAc(b1-3)Gal(b1-4)GlcNAc(b1-2)Man(a1-3)[GlcNAc(b1-3)Gal(b1-4)GlcNAc(b1-3)Gal(b1-4)GlcNAc(b1-3)Gal(b1-4)GlcNAc(b1-2)Man(a1-6)]Man(b1-4)GlcNAc(b1-4)[Fuc(a1-6)]GlcNAc
# How it was run: as §1
# [9] = biological target: GlcNAc(b1-3)Gal(b1-4)GlcNAc(b1-3)Gal(b1-4)GlcNAc(b1-3)Gal(b1-4)GlcNAc(b1-2)[GlcNAc(b1-3)Gal(b1-4)GlcNAc(b1-3)Gal(b1-4)GlcNAc(b1-3)Gal(b1-4)GlcNAc(b1-6)]Man(a1-6)[GlcNAc(b1-3)Gal(b1-4)GlcNAc(b1-3)Gal(b1-4)GlcNAc(b1-3)Gal(b1-4)GlcNAc(b1-2)Man(a1-3)]Man(b1-4)GlcNAc(b1-4)[Fuc(a1-6)]GlcNAc
# How it was run: as §1
# [10] = biological target: GlcNAc(b1-3)Gal(b1-4)GlcNAc(b1-3)Gal(b1-4)GlcNAc(b1-3)Gal(b1-4)GlcNAc(b1-3)Gal(b1-4)GlcNAc(b1-2)Man(a1-3)[GlcNAc(b1-3)Gal(b1-4)GlcNAc(b1-3)Gal(b1-4)GlcNAc(b1-3)Gal(b1-4)GlcNAc(b1-3)Gal(b1-4)GlcNAc(b1-2)Man(a1-6)]Man(b1-4)GlcNAc(b1-4)GlcNAc
# How it was run: as §1
# [11] = biological target: GlcNAc(b1-3)Gal(b1-4)GlcNAc(b1-3)Gal(b1-4)GlcNAc(b1-3)Gal(b1-4)GlcNAc(b1-3)Gal(b1-4)GlcNAc(b1-2)Man(a1-3)[GlcNAc(b1-3)Gal(b1-4)GlcNAc(b1-3)Gal(b1-4)GlcNAc(b1-3)Gal(b1-4)GlcNAc(b1-3)Gal(b1-4)GlcNAc(b1-2)Man(a1-6)]Man(b1-4)GlcNAc(b1-4)[Fuc(a1-6)]GlcNAc
# How it was run: as §1
# [12] = biological target: GlcNAc(b1-3)Gal(b1-4)GlcNAc(b1-3)Gal(b1-4)GlcNAc(b1-3)Gal(b1-4)GlcNAc(b1-3)Gal(b1-4)GlcNAc(b1-2)[GlcNAc(b1-3)Gal(b1-4)GlcNAc(b1-3)Gal(b1-4)GlcNAc(b1-3)Gal(b1-4)GlcNAc(b1-3)Gal(b1-4)GlcNAc(b1-6)]Man(a1-6)[GlcNAc(b1-3)Gal(b1-4)GlcNAc(b1-3)Gal(b1-4)GlcNAc(b1-3)Gal(b1-4)GlcNAc(b1-3)Gal(b1-4)GlcNAc(b1-2)Man(a1-3)]Man(b1-4)GlcNAc(b1-4)[Fuc(a1-6)]GlcNAc
# How it was run: as §1
# [13] = biological target: GlcNAc(b1-3)Gal(b1-4)GlcNAc(b1-6)[GlcNAc(b1-3)Gal(b1-3)]GalNAc
# How it was run: as §1
# [14] = biological target: GlcNAc(b1-3)[GlcNAc(b1-6)]GalNAc
# How it was run: as §1
# [15] = biological target: GlcNAc(b1-4)GlcNAc(b1-4)GlcNAc(b1-4)GlcNAc(b1-4)GlcNAc(b1-4)GlcNAc
# How it was run: as §1
# [16] = biological target: GlcNAc(b1-6)Gal(b1-4)GlcNAc
# How it was run: as §1
# [17] = biological target: Kdn(a2-3)Gal(b1-4)[Fuc(a1-3)]GlcNAc
# How it was run: as §1
# [18] = biological target: Neu5Ac(a2-3)Gal
# How it was run: as §1
# [19] = biological target: Neu5Ac(a2-3)Gal(b1-4)GlcNAc(b1-2)Man
# How it was run: as §1
# [20] = biological target: Neu5Ac(a2-3)Gal(b1-4)GlcNAc(b1-2)[Neu5Ac(a2-3)Gal(b1-4)GlcNAc(b1-4)]Man(a1-3)[GlcNAc(b1-4)][Neu5Ac(a2-3)Gal(b1-4)GlcNAc(b1-2)[Neu5Ac(a2-3)Gal(b1-4)GlcNAc(b1-6)]Man(a1-6)]Man(b1-4)GlcNAc(b1-4)GlcNAc
# How it was run: as §1
# [21] = biological target: Neu5Ac(a2-3)Gal(b1-4)[Fuc(a1-3)]GlcNAc(b1-3)Gal(b1-4)[Fuc(a1-3)]GlcNAc(b1-3)Gal(b1-4)[Fuc(a1-3)]GlcNAc
# How it was run: as §1
# [22] = biological target: Neu5Ac(a2-3)GalNAc(b1-4)GlcNAc
# How it was run: as §1
# [23] = biological target: Neu5Ac(a2-6)Gal(b1-4)GlcNAc(b1-2)Man(a1-3)[Gal(b1-4)GlcNAc(b1-2)Man(a1-6)]Man(b1-4)GlcNAc(b1-4)GlcNAc
# How it was run: as §1
# [24] = biological target: Neu5Ac(a2-6)Gal(b1-4)GlcNAc(b1-2)Man(a1-3)[Man(a1-6)]Man(b1-4)GlcNAc(b1-4)GlcNAc
# How it was run: as §1
binder,measurement,setting,value
B1,glycan array binding signal (z-score),[1],4.07
same,glycan array binding signal (z-score),[2],3.27
same,glycan array binding signal (z-score),[3],4.46
same,glycan array binding signal (z-score),[4],3.34
same,glycan array binding signal (z-score),[5],4.03
same,glycan array binding signal (z-score),[6],4.69
same,glycan array binding signal (z-score),[7],4.58
same,glycan array binding signal (z-score),[8],4.34
same,glycan array binding signal (z-score),[9],5.13
same,glycan array binding signal (z-score),[10],4.45
same,glycan array binding signal (z-score),[11],4.27
same,glycan array binding signal (z-score),[12],5.12
same,glycan array binding signal (z-score),[13],2.71
same,glycan array binding signal (z-score),[14],1.1
same,glycan array binding signal (z-score),[15],0.53
same,glycan array binding signal (z-score),[16],0.714
same,glycan array binding signal (z-score),[17],-0.363
same,glycan array binding signal (z-score),[18],-0.341
same,glycan array binding signal (z-score),[19],-0.35
same,glycan array binding signal (z-score),[20],-0.201
same,glycan array binding signal (z-score),[21],-0.297
same,glycan array binding signal (z-score),[22],-0.351
same,glycan array binding signal (z-score),[23],-0.362
same,glycan array binding signal (z-score),[24],-0.349
